In PubChem BioAssay (EPA / NIEHS):
Records with an inconclusive call do not appear. The source holds several records for some structures; these can differ, active in one and inactive in another. Active and inactive are the calls of the source. How the source made its calls, unless noted: active means hit-call score of the fitted dose curve at least 0.9, where 1 is the maximum; inactive means score below 0.9.

What was measured:
[1] = ATG_GAL4_TRANS: Attagene TRANS-FACTORIAL HepG2 Assay for GAL4 (Internal Marker) (AID 2282976; active means hit-call score of the fitted dose curve at least 0.9, where 1 is the maximum); settings: HepG2 Attagene TRANS GAL4 internal marker reporter
Summary of the method: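 RT-PCR/capillary electrophoresis readout of reporter mRNA. HepG2, transient MRTU transfection (GAL4-UAS reporters), 24 h compound exposure. Background-control endpoint, positive direction vs DMSO baseline.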

[2] = target: Estrogen-related receptor gamma (Homo sapiens) (UniProt P62508); test: ATG_ERRg_TRANS: Attagene TRANS-FACTORIAL HepG2 Assay for human Estrogen-Related Receptor gamma (ERRg) (AID 2282977; active means hit-call score of the fitted dose curve at least 0.9, where 1 is the maximum;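 further: hits increase reporter signal over DMSO so potencies reflect activators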); settings: HepG2 Attagene TRANS reporter, ERRg transactivation
Summary of the method: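 Exogenous NR-Gal4 chimera activity measured as reporter transcript induction after 24 h in transiently transfected HepG2 cells. RNA reverse-transcribed, PCR-amplified, 6-FAM-labelled and resolved by capillary electrophoresis; increase over DMSO baseline.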

[3] = target: Glucocorticoid receptor (Homo sapiens) (UniProt P04150); test: ATG_GR_TRANS: Attagene TRANS-FACTORIAL HepG2 Assay for human Glucocorticoid Receptor (GR) (AID 2282978; active means hit-call score of the fitted dose curve at least 0.9, where 1 is the maximum;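 further: activators score as hits since higher reporter transcript over DMSO is fitted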); settings: HepG2 Attagene TRANS GR reporter, mRNA transcription
Summary of the method: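 HepG2 transient transfection, multiple reporter units, GAL4-UAS under NR-GAL4 chimera control. 24 h treatment. Reporter mRNA by RT-PCR/CE fluorescence, DMSO as negative control.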

[4] = target: Oxysterols receptor LXR-beta (Homo sapiens) (UniProt P55055); test: ATG_LXRb_TRANS: Attagene TRANS-FACTORIAL HepG2 Assay for human Liver X Receptor beta (LXRb) (AID 2282981; active means hit-call score of the fitted dose curve at least 0.9, where 1 is the maximum); settings: HepG2 Attagene TRANS GAL4-LXRb reporter, mRNA
Summary of the method: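 Multiplexed reporter assay, HepG2, 24 h dosing. Fluorescence of labelled RT-PCR products after capillary electrophoresis gives transcript level; positive fitting direction relative to DMSO.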

[5] = ATG_M_06_TRANS: Attagene TRANS-FACTORIAL HepG2 Assay for M06 Transcription Factor (Internal Marker) (AID 2282983; active means hit-call score of the fitted dose curve at least 0.9, where 1 is the maximum); settings: HepG2 Attagene TRANS M06 internal marker reporter
Summary of the method: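 Read-out: fluorescent reporter cDNA fragments resolved by capillary electrophoresis after RT-PCR and HpaI cut. Source cells were HepG2 carrying transfected multi-reporter GAL4 constructs, dosed 24 h. Increase over DMSO control analysed.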

[6] = ATG_M_32_TRANS: Attagene TRANS-FACTORIAL HepG2 Assay for M32 Transcription Factor (Internal Marker) (AID 2282984; active means hit-call score of the fitted dose curve at least 0.9, where 1 is the maximum;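 further: transcript level of a background control reporter unit measured by RT-PCR and capillary electrophoresis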); settings: HepG2 Attagene TRANS M32 internal marker reporter
Summary of the method: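 Internal-marker readout from a multiplexed transcription reporter panel. HepG2 cells were transfected with GAL4-UAS reporter units, treated 24 hours, and reporter transcript levels determined by fluorescence after RT-PCR and capillary separation.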

[7] = target: Nuclear receptor subfamily 4 group A member 2 (Homo sapiens) (UniProt P43354); test: ATG_NURR1_TRANS: Attagene TRANS-FACTORIAL HepG2 Assay for human Nuclear Receptor Related Protein 1 (NURR1) (AID 2282985; active means hit-call score of the fitted dose curve at least 0.9, where 1 is the maximum); settings: HepG2 Attagene TRANS reporter, mRNA readout
Summary of the method: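 Endpoint: reporter mRNA increase relative to DMSO. HepG2 cells transfected with reporter units, treated 24 h; RNA processed by RT-PCR, labelling, HpaI digestion and capillary electrophoresis.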

[8] = target: Transcriptional activator Myb (Homo sapiens) (UniProt P10242); test: ATG_Myb_CIS: Attagene CIS-FACTORIAL HepG2 Assay for human Myeloblastosis (Myb) Proto-Oncogene Transcription Factor (AID 2282986); settings: HepG2 Attagene CIS-FACTORIAL Myb reporter transcription; actives raise or lower the signal
Summary of the method: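 Multiplexed cis-reporter system in HepG2: transient transfection, 24 h treatment, mRNA readout by RT-PCR and capillary electrophoresis. Both increases and decreases are scored versus DMSO negative control.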

[9] = target: Nuclear respiratory factor 1 (Homo sapiens) (UniProt Q16656); test: ATG_NRF1_CIS: Attagene CIS-FACTORIAL HepG2 Assay for human Nuclear Respiratory Factor 1 (NRF1) Orphan Gene (AID 2282987); settings: HepG2 NRF1 cis-element reporter, Attagene multiplex; actives raise or lower the signal
Summary of the method: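 Endogenous factor activity was captured via cis-element-driven reporter transcripts in HepG2 cells. Following 24 h chemical treatment, transcripts were quantified by RT-PCR and capillary electrophoresis.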

[10] = ATG_NFI_CIS: Attagene CIS-FACTORIAL HepG2 Assay for human Nuclear Factor I (NFI) (AID 2282989); settings: HepG2 cis-regulatory reporter, NFI response element transcription; actives raise or lower the signal
Summary of the method: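 Cells: human liver HepG2, transiently transfected with promoter-regulated reporter transcription units. Exposure 24 h. Detection: fluorescent RT-PCR products separated by capillary electrophoresis, normalised to DMSO negative control.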

[11] = target: Myc proto-oncogene protein (Homo sapiens) (UniProt P01106); test: ATG_Myc_CIS: Attagene CIS-FACTORIAL HepG2 Assay for human Myelocytomatosis (Myc) Proto-Oncogene Transcription Factor (AID 2282990); settings: HepG2, Attagene cis-reporter transcription factor activity; actives raise or lower the signal
Summary of the method: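 Transiently transfected HepG2 cells bearing cis-promoter reporter units for endogenous transcription factors; 24 h exposure. Reporter mRNA measured by RT-PCR, 6-FAM primer extension, HpaI cut and capillary electrophoresis; bidirectional fit relative to DMSO.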

[12] = ATG_NF_kB_CIS: Attagene CIS-FACTORIAL HepG2 Assay for human Nuclear Factor Kappa B (NF-kB) (AID 2282991); settings: HepG2 Attagene cis-factorial NF-kB reporter mRNA; actives raise or lower the signal
Summary of the method: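 After 24 h compound incubation, transfected HepG2 cells yield total RNA; reporter cDNA is PCR-amplified, end-labelled with 6-FAM, HpaI-digested and analysed on a genetic analyser. Endogenous factor activity, DMSO-referenced bidirectional fit.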

[13] = ATG_NRF2_ARE_CIS: Attagene CIS-FACTORIAL HepG2 Assay for human Nuclear Factor Erythroid 2 Related Factor 2 (NFR2) response to Antioxidant Response Elements (ARE) (AID 2282992); settings: HepG2 Attagene ARE/NRF2 reporter, transcription factor activity; actives raise or lower the signal;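 on AC50: reporter mRNA level measured by RT-PCR and capillary electrophoresis fluorescence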
Summary of the method: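 Endogenous transcription factor activity in human liver HepG2 cells is tracked via a cis-element-driven reporter within a multiplexed set. mRNA induction is read by RT-PCR and capillary electrophoresis after 24 h, with DMSO as baseline.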

[14] = ATG_Oct_MLP_CIS: Attagene CIS-FACTORIAL HepG2 Assay for human Octamer-Binding Transcription Factor (Oct) (AID 2282993); settings: HepG2 Attagene cis-factorial Oct reporter, mRNA; actives raise or lower the signal
Summary of the method: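 HepG2, transient MRTU transfection, cis promoter elements; 24 h dosing; RT-PCR/CE fluorescence read-out of reporter mRNA; fit both directions vs DMSO.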

[15] = target: Cellular tumor antigen p53 (Homo sapiens) (UniProt P04637); test: ATG_p53_CIS: Attagene CIS-FACTORIAL HepG2 Assay for human p53 Transcription Factor (AID 2282994); settings: HepG2 p53 cis-element reporter, Attagene mRNA; actives raise or lower the signal
Summary of the method: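 Steps: transfect HepG2 with multiplexed cis reporter constructs; dose chemicals 24 h; extract RNA, reverse-transcribe, PCR-amplify reporter sequences; FAM-label, HpaI-digest, resolve fragments by CE. Activity fitted both directions relative to DMSO.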

[16] = BSK_3C_uPAR: BioMAP Diversity Plus: 3C Assay for Urokinase-type plasminogen activator receptor (uPAR) Biomarker Activity (AID 2282998); settings: BioMAP 3C HUVEC, uPAR biomarker ELISA; actives raise or lower the signal
Summary of the method: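 A multiplexed primary-cell system built on human umbilical vein endothelium was used, with chemical present for 24 h before reading. Cell-surface uPAR was detected by ELISA; signal change in either direction counted against DMSO.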

[17] = target: Oxysterols receptor LXR-alpha (Homo sapiens) (UniProt Q13133); test: ATG_LXRa_TRANS: Attagene TRANS-FACTORIAL HepG2 Assay for human Liver X Receptor alpha (LXRa) (AID 2282980; active means hit-call score of the fitted dose curve at least 0.9, where 1 is the maximum); settings: HepG2 Attagene TRANS reporter, LXRa transactivation
Summary of the method: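 Read-out: reporter transcript levels by RT-PCR plus capillary electrophoresis, fluorescence intensity. Transiently transfected HepG2, exogenous NR-GAL4 chimera, GAL4-UAS reporters; 24 h compound exposure. Activity = increase over DMSO negative control.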

[18] = target: Hepatocyte nuclear factor 4-alpha (Homo sapiens) (UniProt P41235); test: ATG_HNF4a_TRANS: Attagene TRANS-FACTORIAL HepG2 Assay for human Hepatocyte Nuclear Factor 4 alpha (HNF4a) (AID 2282982; active means hit-call score of the fitted dose curve at least 0.9, where 1 is the maximum); settings: HepG2 HNF4a transactivation reporter, mRNA readout
Summary of the method: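 Endpoint reflects transcriptional activation of a GAL4-UAS reporter by an HNF4a-GAL4 chimera in transfected HepG2 cells, 24 h post-dosing. Fluorescence from RT-PCR products separated by capillary electrophoresis; DMSO baseline.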

[19] = BSK_3C_TissueFactor: BioMAP Diversity Plus: 3C Assay for Tissue Factor Biomarker Activity (AID 2282997); settings: BioMAP 3C HUVEC, tissue factor biomarker readout; actives raise or lower the signal
Summary of the method: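 HUVEC, 3C system, 24 h post-dose; Tissue Factor by ELISA; bidirectional fit vs DMSO baseline.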

Sequence of Myc proto-oncogene protein (Homo sapiens) (P01106 whole entry, looked up): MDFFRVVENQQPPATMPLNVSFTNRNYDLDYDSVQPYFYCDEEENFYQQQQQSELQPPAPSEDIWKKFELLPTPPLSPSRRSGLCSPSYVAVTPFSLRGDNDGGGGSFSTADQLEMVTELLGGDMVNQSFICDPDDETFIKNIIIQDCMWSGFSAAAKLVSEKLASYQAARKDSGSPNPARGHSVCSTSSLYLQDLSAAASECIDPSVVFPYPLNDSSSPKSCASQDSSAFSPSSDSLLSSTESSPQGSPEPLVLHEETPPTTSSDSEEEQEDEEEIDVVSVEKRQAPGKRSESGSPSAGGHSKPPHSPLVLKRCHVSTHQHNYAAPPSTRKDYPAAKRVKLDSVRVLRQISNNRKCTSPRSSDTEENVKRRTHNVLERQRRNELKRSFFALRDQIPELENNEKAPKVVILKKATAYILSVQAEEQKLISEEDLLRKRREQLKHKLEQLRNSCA
Sequence of Hepatocyte nuclear factor 4-alpha (Homo sapiens) (P41235 whole entry, looked up, the tested form may be a part): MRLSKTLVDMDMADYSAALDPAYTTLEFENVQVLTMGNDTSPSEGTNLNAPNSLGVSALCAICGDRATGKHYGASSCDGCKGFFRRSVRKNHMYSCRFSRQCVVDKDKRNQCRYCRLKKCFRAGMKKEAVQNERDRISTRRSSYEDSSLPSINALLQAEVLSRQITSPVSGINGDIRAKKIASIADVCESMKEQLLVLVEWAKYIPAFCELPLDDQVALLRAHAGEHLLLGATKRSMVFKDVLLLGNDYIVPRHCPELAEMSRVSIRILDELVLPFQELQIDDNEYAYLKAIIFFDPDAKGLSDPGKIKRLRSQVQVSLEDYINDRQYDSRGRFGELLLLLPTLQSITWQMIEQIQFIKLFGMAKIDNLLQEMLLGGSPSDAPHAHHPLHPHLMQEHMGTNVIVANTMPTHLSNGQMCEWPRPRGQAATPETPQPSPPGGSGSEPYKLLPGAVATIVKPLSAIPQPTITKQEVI
Sequence of Nuclear receptor subfamily 4 group A member 2 (Homo sapiens) (P43354 whole entry, looked up): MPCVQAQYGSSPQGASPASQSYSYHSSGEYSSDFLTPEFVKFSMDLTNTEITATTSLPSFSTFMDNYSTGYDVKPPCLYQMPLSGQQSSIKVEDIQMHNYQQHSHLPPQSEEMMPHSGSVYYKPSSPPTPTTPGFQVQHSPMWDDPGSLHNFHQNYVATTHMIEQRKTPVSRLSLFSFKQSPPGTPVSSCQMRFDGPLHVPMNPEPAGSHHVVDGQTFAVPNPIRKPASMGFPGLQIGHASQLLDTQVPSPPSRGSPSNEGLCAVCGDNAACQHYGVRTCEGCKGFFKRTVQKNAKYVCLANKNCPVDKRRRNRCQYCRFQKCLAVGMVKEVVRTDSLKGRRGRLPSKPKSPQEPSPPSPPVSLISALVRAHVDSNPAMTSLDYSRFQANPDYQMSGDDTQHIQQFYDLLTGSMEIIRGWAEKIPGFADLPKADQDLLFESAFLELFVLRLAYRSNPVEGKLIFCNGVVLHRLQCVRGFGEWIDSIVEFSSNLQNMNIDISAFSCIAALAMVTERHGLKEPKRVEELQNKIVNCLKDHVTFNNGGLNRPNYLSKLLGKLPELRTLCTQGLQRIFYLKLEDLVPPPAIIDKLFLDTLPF
Sequence of Cellular tumor antigen p53 (Homo sapiens) (P04637 whole entry, looked up, the tested form may be a part): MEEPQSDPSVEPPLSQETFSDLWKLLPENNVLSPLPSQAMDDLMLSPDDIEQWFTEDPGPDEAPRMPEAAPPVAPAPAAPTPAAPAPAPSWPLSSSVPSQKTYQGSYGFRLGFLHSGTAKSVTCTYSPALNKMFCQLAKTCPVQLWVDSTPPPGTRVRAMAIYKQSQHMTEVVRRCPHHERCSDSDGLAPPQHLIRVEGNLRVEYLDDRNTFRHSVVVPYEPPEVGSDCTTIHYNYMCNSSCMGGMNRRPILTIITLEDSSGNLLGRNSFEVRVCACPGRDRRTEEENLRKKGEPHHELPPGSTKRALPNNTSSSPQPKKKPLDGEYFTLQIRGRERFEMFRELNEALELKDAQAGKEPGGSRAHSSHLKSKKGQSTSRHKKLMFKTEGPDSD
Sequence of Oxysterols receptor LXR-beta (Homo sapiens) (P55055 whole entry, looked up, the tested form may be a part): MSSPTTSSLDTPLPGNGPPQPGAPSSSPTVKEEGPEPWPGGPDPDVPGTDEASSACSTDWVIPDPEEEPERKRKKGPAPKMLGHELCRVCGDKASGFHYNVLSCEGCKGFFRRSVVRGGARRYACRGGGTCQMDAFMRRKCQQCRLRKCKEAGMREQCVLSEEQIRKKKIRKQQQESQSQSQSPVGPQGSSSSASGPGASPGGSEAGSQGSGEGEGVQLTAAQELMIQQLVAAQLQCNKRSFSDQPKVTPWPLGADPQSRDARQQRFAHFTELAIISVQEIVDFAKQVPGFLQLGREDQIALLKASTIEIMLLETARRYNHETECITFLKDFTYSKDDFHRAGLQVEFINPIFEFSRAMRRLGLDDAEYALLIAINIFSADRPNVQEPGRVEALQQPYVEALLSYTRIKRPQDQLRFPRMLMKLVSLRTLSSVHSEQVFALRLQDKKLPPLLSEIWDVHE
Sequence of Nuclear respiratory factor 1 (Homo sapiens) (Q16656 whole entry, looked up): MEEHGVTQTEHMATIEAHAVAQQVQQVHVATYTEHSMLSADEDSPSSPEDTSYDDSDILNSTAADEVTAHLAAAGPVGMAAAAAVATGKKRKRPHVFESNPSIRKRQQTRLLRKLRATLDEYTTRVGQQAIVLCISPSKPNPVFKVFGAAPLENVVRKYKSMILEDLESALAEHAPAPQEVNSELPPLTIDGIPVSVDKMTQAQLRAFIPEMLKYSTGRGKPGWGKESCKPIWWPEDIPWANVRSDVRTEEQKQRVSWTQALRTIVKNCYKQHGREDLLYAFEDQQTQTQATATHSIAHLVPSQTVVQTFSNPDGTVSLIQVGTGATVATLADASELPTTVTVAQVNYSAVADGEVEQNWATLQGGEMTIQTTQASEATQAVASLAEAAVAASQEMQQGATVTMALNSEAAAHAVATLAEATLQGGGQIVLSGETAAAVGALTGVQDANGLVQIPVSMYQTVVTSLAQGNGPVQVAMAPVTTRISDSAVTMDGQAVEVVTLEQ
Sequence of Transcriptional activator Myb (Homo sapiens) (P10242 whole entry, looked up): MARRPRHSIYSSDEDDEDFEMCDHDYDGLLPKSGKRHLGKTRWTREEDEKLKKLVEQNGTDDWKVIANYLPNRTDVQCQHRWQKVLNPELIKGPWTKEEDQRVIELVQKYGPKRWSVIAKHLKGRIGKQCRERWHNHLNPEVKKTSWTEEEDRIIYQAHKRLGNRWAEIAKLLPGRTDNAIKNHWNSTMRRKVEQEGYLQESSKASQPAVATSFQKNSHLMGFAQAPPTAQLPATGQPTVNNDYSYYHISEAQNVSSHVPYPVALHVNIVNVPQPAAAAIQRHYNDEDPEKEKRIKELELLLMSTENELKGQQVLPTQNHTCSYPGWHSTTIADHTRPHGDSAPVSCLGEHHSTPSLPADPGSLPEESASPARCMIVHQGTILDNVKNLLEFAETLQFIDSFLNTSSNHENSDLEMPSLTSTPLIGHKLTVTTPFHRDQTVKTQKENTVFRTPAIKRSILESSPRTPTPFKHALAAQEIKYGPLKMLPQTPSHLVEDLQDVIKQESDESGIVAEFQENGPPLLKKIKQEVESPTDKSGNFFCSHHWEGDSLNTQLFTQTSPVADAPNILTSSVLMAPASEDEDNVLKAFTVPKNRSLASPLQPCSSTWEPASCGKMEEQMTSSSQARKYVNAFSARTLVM
Sequence of Estrogen-related receptor gamma (Homo sapiens) (P62508 whole entry, looked up, the tested form may be a part): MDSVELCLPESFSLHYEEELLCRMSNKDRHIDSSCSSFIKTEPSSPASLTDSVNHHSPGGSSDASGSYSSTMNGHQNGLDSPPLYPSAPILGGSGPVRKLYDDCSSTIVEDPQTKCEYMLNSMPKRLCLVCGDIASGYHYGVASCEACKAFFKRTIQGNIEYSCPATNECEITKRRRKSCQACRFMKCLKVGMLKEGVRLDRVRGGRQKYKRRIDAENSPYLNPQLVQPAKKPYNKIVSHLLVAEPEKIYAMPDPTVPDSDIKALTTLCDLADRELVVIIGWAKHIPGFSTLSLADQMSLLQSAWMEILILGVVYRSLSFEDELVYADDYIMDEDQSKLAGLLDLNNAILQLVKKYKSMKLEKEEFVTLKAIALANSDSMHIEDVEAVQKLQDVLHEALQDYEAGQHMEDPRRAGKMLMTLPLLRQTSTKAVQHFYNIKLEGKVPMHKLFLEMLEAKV
Sequence of Oxysterols receptor LXR-alpha (Homo sapiens) (Q13133 whole entry, looked up, the tested form may be a part): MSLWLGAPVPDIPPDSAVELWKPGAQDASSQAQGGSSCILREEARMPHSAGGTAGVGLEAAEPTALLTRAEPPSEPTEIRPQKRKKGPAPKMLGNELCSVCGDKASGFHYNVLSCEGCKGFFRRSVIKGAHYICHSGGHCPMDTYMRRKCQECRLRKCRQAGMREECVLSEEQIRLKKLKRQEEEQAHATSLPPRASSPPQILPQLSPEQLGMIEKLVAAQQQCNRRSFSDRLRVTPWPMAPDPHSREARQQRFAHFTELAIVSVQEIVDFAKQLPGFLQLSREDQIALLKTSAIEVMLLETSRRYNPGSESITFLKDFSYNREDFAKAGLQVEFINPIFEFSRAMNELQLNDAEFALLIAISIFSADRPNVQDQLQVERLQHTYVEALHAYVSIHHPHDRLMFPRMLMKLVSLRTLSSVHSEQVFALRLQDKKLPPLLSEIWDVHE

## CC1(C)C(C=C(Cl)Cl)C1C(=O)OC(C#N)c1ccc(F)c(Oc2ccccc2)c1 (centres undefined)
[1]
  outcome: inactive
[2]
  outcome: inactive
[3]
  outcome: inactive
[4]
  outcome: inactive
[5]
  outcome: inactive
[6]
  outcome: inactive
[7]
  outcome: inactive
[8]
  outcome: inactive
[9]
  outcome: inactive
[10]
  outcome: inactive
[11]
  outcome: inactive
[12]
  outcome: inactive
[13]
  AC50: 7.81 µM (active)
[14]
  AC50: 2.22 µM (active)
[15]
  outcome: inactive
[16]
  outcome: inactive

## C[C@H]1[C@H](c2ccc(Cl)cc2)SC(=O)N1C(=O)NC1CCCCC1
[2]
  outcome: inactive
[17]
  outcome: inactive
[4]
  outcome: inactive
[18]
  outcome: inactive
[5]
  outcome: inactive
[7]
  outcome: inactive
[8]
  outcome: inactive
[9]
  outcome: inactive
[10]
  outcome: inactive
[11]
  outcome: inactive
[13]
  AC50: 13.5 µM (active)
[14]
  AC50: 13.7 µM (active)
[15]
  outcome: inactive
[19]
  outcome: inactive
[16]
  AC50: 13.1 µM (active)

## COC(=O)c1ccccc1S(=O)(=O)NC(=O)Nc1nc(C)nc(OC)n1
[1]
  outcome: inactive
[17]
  outcome: inactive
[4]
  outcome: inactive
[18]
  outcome: inactive
[5]
  outcome: inactive
[6]
  outcome: inactive
[7]
  outcome: inactive
[8]
  outcome: inactive
[9]
  outcome: inactive
[10]
  outcome: inactive
[11]
  outcome: inactive
[13]
  AC50: 31.3 µM (active)
  outcome: inactive
[14]
  AC50: 36 µM (active)
  outcome: inactive
[15]
  outcome: inactive
[19]
  outcome: inactive
[16]
  outcome: inactive
